Assay results as given in PubChem BioAssay (EPA / NIEHS).
Where “and” joins values, the source holds several entries; their conditions need not be identical. Equal values may be shown once. Calls of active or inactive are those of the source. How the source made its calls: active means hit-call score of the fitted dose curve at least 0.9, where 1 is the maximum; inactive means score below 0.9.

read-out: Collagen III, COL3A1 (gene 1281); experiment: BSK_MyoF_CollagenIII: BioMAP Diversity Plus: MyoF Assay for Collagen III Biomarker Activity (AID 2284239); conditions: primary human lung fibroblasts
Procedure: BSK_MyoF is a cell-based, multiplexed-readout assay that uses lung fibroblasts, […], with measurements taken at 24 hours after chemical dosing in a microplate: 96-well plate.BSK_MyoF_CollagenIII is an assay component measured in the BSK_MyoF assay. It measures Collagen III antibody related to regulation of gene expression using ELISA technology.Data from the assay component BSK_MyoF_CollagenIII was analyzed at the endpoint, BSK_MyoF_CollagenIII, in the positive analysis fitting direction relative to DMSO as the negative control and baseline of activity. Using a type of binding reporter, gain or loss-of-signal activity can be used to understand protein changes. To generalize the intended target to other relatable targets, this assay endpoint is annotated to the 'cell adhesion molecules' intended target family, where the subfamily is 'collagen'.
The levels of cell surface (or secreted, indicated by the prefix "s") biomarker endpoints were measured by ELISA. Overt cytotoxicity to cells in confluent adherent cultures (all systems other than the BT system) was assessed by measuring total protein levels using sulforhodamine B (SRB) staining in parallel cultures at the time of biomarker measurements, indicated as SRB endpoints. For proliferation assays for adherent cell types, individual cell types are cultured at sub-confluence and relative cell numbers quantified by SRB staining at time points optimized for each system (48 h: 3C and CASM3C systems; 72 h: BT and HDF3CGF systems; 96 h: SAg system). SRB was performed by staining cells with 0.1% SRB after fixation with 10% TCA and reading wells at 560 nm.Viability and proliferation of PBMC (T cells) was quantified by Alamar Blue reduction for the SAg and BT systems. For PBMC viability (referred to as PBMC Cytotoxicity within the assay endpoint names), cells were plated (75,000/well in a 96-well plate) and then chemical samples added for 1 h before addition of activators, SEB and TSST-1 (20 ng/mL final concentration each). Cells were incubated for 90 h. Then, Alamar Blue (20 uL/well) (Invitrogen, Cat DAL1100) was added for 6 h, and the plates were read with a fluorescence microplate reader at 546/580 nm (excitation/emission). For PBMC proliferation, cells were plated and activated as above but incubated for only 16 h prior to addition of Alamar Blue. Plates were read after 6 h.

SMILES | AC50 | outcome
O=C(O)C(F)(F)C(F)(F)C(F)(F)C(F)(F)C(F)(F)C(F)(F)C(F)(F)C(F)(F)C(F)(F)C(F)(F)F | 2.59 µM (active) and 2.58 µM (active) | –
COC[C@H](C)N(C(=O)CCl)c1c(C)csc1C | – | inactive
CC(C)c1ccc(CO)cc1 | – | inactive
COP(=S)(OC)Oc1ccc(Sc2ccc(OP(=S)(OC)OC)cc2)cc1 | 28.6 µM (active) | –
COc1cc(OC)nc(NC(=O)NS(=O)(=O)c2ncccc2C(=O)N(C)C)n1 | – | inactive
OCc1ccco1 | – | inactive
Nc1cccc2ccccc12 | 14.5 µM (active) | –
CCOP(=S)(OCC)SCCS(=O)(=O)CC | – | inactive
O=C(O)C(F)(F)C(F)(F)C(F)(F)C(F)(F)C(F)(F)C(F)(F)F | – | inactive
NC(=S)Nc1ccccc1 | – | inactive
C(=NC1CCCCC1)=NC1CCCCC1 | 7.83 µM (active) | –
COP(=S)(OC)Oc1c(Cl)cc(C)cc1Cl | – | inactive
CCNc1nc(NC(C)(C)C)nc(SC)n1 | – | inactive
Nc1ncc([N+](=O)[O-])s1 | – | inactive
O=Cc1cccc(Oc2ccccc2)c1 | – | inactive
ClC(Cl)=C(Cl)C(Cl)=C(Cl)Cl | 3.97 µM (active) | –
COP(=S)(OC)Oc1ccc(S(=O)(=O)N(C)C)cc1 | – | inactive
O=C(O)CCC(F)(C(F)(F)F)C(F)(F)F | – | inactive

SMILES | AC50 | outcome
ClC1=C(Cl)[C@]2(Cl)[C@H]3[C@H]([C@H]4C=C[C@H]3C4)[C@@]1(Cl)C2(Cl)Cl | 5.43 µM (active) | –
O=[N+]([O-])c1ccc2c3c(cccc13)CC2 | – | inactive
CCOP(=S)(OCC)Oc1ccc(S(C)=O)cc1 (stereo unspecified) | – | inactive
COC(=O)c1sccc1S(=O)(=O)NC(=O)Nc1nc(C)nc(OC)n1 | – | inactive
O=S(=O)(c1ccc(Cl)cc1)c1ccc(Cl)cc1 | – | inactive
CC(C)CCCCCCOC(=O)c1ccccc1C(=O)OCCCCCCC(C)C | – | inactive
BrCCBr | – | inactive
COP(=S)(OC)Oc1cc(Cl)c(Cl)cc1Cl | – | inactive
CCCCCCCCC(=O)NCc1ccc(O)c(OC)c1 | – | inactive
Oc1c(I)cc(I)cc1I | 3.97 µM (active) | –
CCCCC(CC)CO[N+](=O)[O-] (stereo unspecified) | – | inactive
CCOC(=O)/C=C(C)/C=C/C[C@@H](C)CCCC(C)C | 30.6 µM (active) | –
Oc1ccc(-c2ccccc2)cc1 | 0.414 µM (active) | –
O=C(OC1CCCCC1)c1ccccc1C(=O)OC1CCCCC1 | 16.6 µM (active) | –
CCSC(C)CC1CC(=O)C(C(CC)=NOC/C=C/Cl)=C(O)C1 (stereo unspecified) | – | inactive
Nc1ccc(-c2ccc(N)c(Cl)c2)cc1Cl | 3.17 µM (active) | –
CC(=O)C(Cl)C(=O)N(C)C (stereo unspecified) | – | inactive
CC1(C)Cc2cccc(O)c2O1 | – | inactive
